Measured values from PubChem BioAssay (NCATS).
Records with an inconclusive call do not appear. Where a call stands in place of a potency, no number is given. Activity calls are given as the source filed them. Calls come from the whole dose curve; as a rule, active = well fitted curve in the direction sought with a large enough effect; inconclusive = small, poorly fitted or top-dose-only effect, or another doubt; inactive = no such curve, though single readings can be large; an effect the other way counts as inactive or inconclusive.

Legend:
[1] = qHTS of pediatric cancer cell lines to identify multiple opportunities for drug repurposing: Primary screen for OHS-50 cells (AID 1347103); note: nearly all actives have a fitted effect of over 40% in size
How it was run: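 Cells (500-1,000/well) rested 5 h, then received compounds for 48 h; metabolically active cells were measured by CellTiter-Glo luminescence. Final concentrations spanned up to 46 µM (MIPE, 11-point) or 0.59 nM-46 µM (NPC, 8-point) in primary screens, 11-point in follow-ups.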

[2] = qHTS of pediatric cancer cell lines to identify multiple opportunities for drug repurposing: Primary screen for RD cells (AID 1347104); note: nearly all actives have a fitted effect of over 55% in size
How it was run: (§1)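 CRCs from 8- or 11-point titrations (lowest final 0.59 nM NPC, 0.78 nM MIPE). Cell viability: CellTiter-Glo after 48 h incubation, 15 min room-temperature development, luminescence imaging.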

[3] = qHTS of pediatric cancer cell lines to identify multiple opportunities for drug repurposing: Primary screen for MG 63 (6-TG R) cells (AID 1347105); note: nearly all actives have a fitted effect of over 50% in size
How it was run: as §1

[4] = qHTS of pediatric cancer cell lines to identify multiple opportunities for drug repurposing: Primary screen for control Hh wild type fibroblast cells (AID 1347106); note: nearly all actives have a fitted effect of over 55% in size
How it was run: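 Cells (500-1,000/well) in growth media were settled 5 h at 37 degrees C, then given compounds for 48 h. Viability was read as CellTiter-Glo luminescence. Primary runs used MIPE at 11 points (0.78 nM-46 µM) and NPC at 8 points (0.59 nM-46 µM); follow-ups used 11 points.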

[5] = qHTS of pediatric cancer cell lines to identify multiple opportunities for drug repurposing: Primary screen for Rh30 cells (AID 1347107); note: nearly all actives have a fitted effect of over 75% in size
How it was run: (§2)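 Viability after 48 h compound treatment at 37C, 500-1,000 cells/well, read as ATP luminescence with CellTiter-Glo. Primary screens used 11-point (MIPE, 0.78 nM-46 µM) or 8-point (NPC, 0.59 nM-46 µM) final concentrations; follow-up screens used 11-point dilutions.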

[6] = qHTS of pediatric cancer cell lines to identify multiple opportunities for drug repurposing: Primary screen for Rh41 cells (AID 1347108); note: nearly all actives have a fitted effect of over 70% in size
How it was run: as §1

[7] = qHTS of pediatric cancer cell lines to identify multiple opportunities for drug repurposing: Confirmatory screen for NB1643 cells (AID 1347109); note: nearly all actives have a fitted effect of over 45% in size
How it was run: as §2

[8] = qHTS of pediatric cancer cell lines to identify multiple opportunities for drug repurposing: Confirmatory screen for A673 cells (AID 1347110); note: nearly all actives have a fitted effect of over 65% in size
How it was run: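 Cells plated at 500-1,000/well were treated five hours later with multi-point dilutions up to 46 µM final. After two days, CellTiter-Glo was added and luminescence read.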

[9] = qHTS of pediatric cancer cell lines to identify multiple opportunities for drug repurposing: Confirmatory screen for SK-N-MC cells (AID 1347111);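 note: cells exposed to compound for 48 h before the readout; nearly all actives have a fitted effect of over 70% in size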
How it was run: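 SK-N-MC cells at 500-1,000 cells/well in growth media were pre-incubated 5 h, then exposed to compounds at 11-point dilutions for 48 h at 37 degrees C, 5% CO2. Viability was read as CellTiter-Glo luminescence.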

[10] = qHTS of pediatric cancer cell lines to identify multiple opportunities for drug repurposing: Confirmatory screen for BT-12 cells (AID 1347112); note: nearly all actives have a fitted effect of over 55% in size
How it was run: as §2

[11] = qHTS of pediatric cancer cell lines to identify multiple opportunities for drug repurposing: Confirmatory screen for NB-EBc1 cells (AID 1347115); note: nearly all actives have a fitted effect of over 45% in size
How it was run: as §2

[12] = qHTS of pediatric cancer cell lines to identify multiple opportunities for drug repurposing: Confirmatory screen for BT-37 cells (AID 1347117); note: nearly all actives have a fitted effect of over 55% in size
How it was run: as §2

[13] = qHTS of pediatric cancer cell lines to identify multiple opportunities for drug repurposing: Confirmatory screen for TC32 cells (AID 1347118); note: nearly all actives have a fitted effect of over 65% in size
How it was run: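 Luminescent CellTiter-Glo read-out of metabolically active TC32 cells after 48 h compound exposure. Primary: MIPE 11-point, 0.78 nM–46 µM; NPC 8-point, 0.59 nM–46 µM. Confirmatory: 11-point dilutions.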

[14] = qHTS of pediatric cancer cell lines to identify multiple opportunities for drug repurposing: Confirmatory screen for MG 63 (6-TG R) cells (AID 1347119); note: nearly all actives have a fitted effect of over 55% in size
How it was run: as §2

[15] = qHTS of pediatric cancer cell lines to identify multiple opportunities for drug repurposing: Confirmatory screen for control Hh wild type fibroblast cells (AID 1347121); note: nearly all actives have a fitted effect of over 70% in size
How it was run: as §2

[16] = qHTS of pediatric cancer cell lines to identify multiple opportunities for drug repurposing: Confirmatory screen for Rh18 cells (AID 1347125); note: nearly all actives have a fitted effect of over 55% in size
How it was run: as §2

[17] = qHTS of pediatric cancer cell lines to identify multiple opportunities for drug repurposing: Confirmatory screen for DAOY cells (AID 1347114); note: nearly all actives have a fitted effect of over 65% in size
How it was run: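 Viability measured as metabolically active cells via CellTiter-Glo luminescence following 48 hours of compound exposure, 11-point dilutions in confirmatory testing. 500-1,000 cells/well plated 5 hours before dosing; controls were DMSO and 2.3 µM bortezomib.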

[18] = qHTS of pediatric cancer cell lines to identify multiple opportunities for drug repurposing: Confirmatory screen for U-2 OS cells (AID 1347122); note: nearly all actives have a fitted effect of over 65% in size
How it was run: as §2

[19] = qHTS of pediatric cancer cell lines to identify multiple opportunities for drug repurposing: Confirmatory screen for Rh41 cells (AID 1347123); note: nearly all actives have a fitted effect of over 60% in size
How it was run: as §2

[20] = qHTS of pediatric cancer cell lines to identify multiple opportunities for drug repurposing: Confirmatory screen for RD cells (AID 1347124)
How it was run: as §2
Potency is the fitted concentration of half-maximal effect.

## CCN1CCN(C(=O)Cc2ccc(Nc3ncc(F)c(Nc4ccc(C(=O)Nc5ccccc5Cl)cc4)n3)cc2)CC1
[1]
  Potency: 4.32 µM (active)
[2]
  Potency: 13.2 µM (active)
[3]
  Potency: 9.35 µM (active)
[4]
  Potency: inactive
[5]
  Potency: 23.5 µM (active)
[6]
  Potency: 18.7 µM (active)

## CCCC[N+]1(C)[C@H]2CC(OC(=O)[C@H](CO)c3ccccc3)C[C@H]1[C@H]1O[C@H]12 (stereo not given in full)
[1]
  Potency: inactive
[2]
  Potency: inactive
[3]
  Potency: inactive
[4]
  Potency: inactive
[5]
  Potency: inactive
[6]
  Potency: inactive

## CC1=NN=C(c2ccc(N)cc2)c2cc3c(cc2C1)OCO3
[1]
  Potency: inactive
[2]
  Potency: inactive
[3]
  Potency: inactive
[4]
  Potency: inactive
[5]
  Potency: inactive
[6]
  Potency: inactive

## CCOP(=O)(OCC)C(C)NC(=O)N(CCCl)N=O (stereo not given)
[1]
  Potency: inactive
[2]
  Potency: inactive
[3]
  Potency: inactive
[4]
  Potency: inactive
[5]
  Potency: inactive
[6]
  Potency: inactive

## CC(C)NCC(O)c1ccc([N+](=O)[O-])cc1 (stereo not given)
[1]
  Potency: inactive
[2]
  Potency: inactive
[3]
  Potency: inactive
[4]
  Potency: inactive
[5]
  Potency: inactive
[6]
  Potency: inactive

## COC(=O)c1cncn1C(C)c1ccccc1 (stereo not given)
[1]
  Potency: inactive
[2]
  Potency: inactive
[3]
  Potency: inactive
[4]
  Potency: inactive
[5]
  Potency: inactive
[6]
  Potency: inactive

## NC1CC1c1ccccc1 (stereo not given)
[1]
  Potency: inactive
[2]
  Potency: inactive
[3]
  Potency: inactive
[4]
  Potency: inactive
[5]
  Potency: inactive
[6]
  Potency: inactive

## C[C@@H]1CC[C@@]2(OC1)O[C@H]1C[C@H]3[C@@H]4CC=C5C[C@@H](O[C@@H]6O[C@H](CO)[C@@H](O[C@@H]7O[C@@H](C)[C@H](O)[C@@H](O)[C@@H]7O)[C@H](O)[C@@H]6O[C@@H]6O[C@@H](C)[C@H](O)[C@@H](O)[C@@H]6O)CC[C@]5(C)[C@@H]4CC[C@]3(C)[C@@H]1[C@H]2C
[1]
  Potency: 4.32 µM (active)
[2]
  Potency: 5.9 µM (active)
[3]
  Potency: 2.96 µM (active)
[4]
  Potency: inactive
[5]
  Potency: 11.8 µM (active)
[6]
  Potency: 14.8 µM (active)
[7]
  Potency: 4.14 µM (active)
[8]
  Potency: 6.57 µM (active)
[9]
  Potency: 2.33 µM (active)
[10]
  Potency: 9.27 µM (active)
[11]
  Potency: 16.5 µM (active)
[12]
  Potency: 5.22 µM (active)
[13]
  Potency: 4.14 µM (active)
[14]
  Potency: 2.61 µM (active)
[15]
  Potency: 13.1 µM (active)
[16]
  Potency: 10.4 µM (active)

## Nc1ccc(Cl)cc1
[1]
  Potency: inactive
[2]
  Potency: inactive
[3]
  Potency: inactive
[4]
  Potency: inactive
[5]
  Potency: inactive
[6]
  Potency: inactive

## CN1[C@H]2CC(O)C[C@H]1[C@H]1O[C@H]12 (stereo not given in full)
[1]
  Potency: 9.68 µM (active)
[2]
  Potency: 33.2 µM (active)
[3]
  Potency: 14.8 µM (active)
[4]
  Potency: inactive
[5]
  Potency: 23.5 µM (active)
[6]
  Potency: 23.5 µM (active)

## CC(O)CN1CCN(CC(=O)[O-])CCN(CC(=O)[O-])CCN(CC(=O)[O-])CC1.[Gd+3] (stereo not given)
[1]
  Potency: inactive
[2]
  Potency: inactive
[3]
  Potency: inactive
[4]
  Potency: inactive
[5]
  Potency: inactive
[6]
  Potency: inactive

## Nc1ccc(Sc2ccc(N)cc2)cc1
[1]
  Potency: inactive
[2]
  Potency: inactive
[3]
  Potency: inactive
[4]
  Potency: inactive
[5]
  Potency: inactive
[6]
  Potency: inactive

## CCCCCCCCc1ccc(O)cc1
[1]
  Potency: 25.4 µM (active)
[2]
  Potency: inactive
[3]
  Potency: inactive
[4]
  Potency: inactive
[5]
  Potency: inactive
[6]
  Potency: inactive

## c1cc2ccc3cccc4ccc(c1)c2c34
[1]
  Potency: inactive
[2]
  Potency: inactive
[3]
  Potency: inactive
[4]
  Potency: inactive
[5]
  Potency: inactive
[6]
  Potency: inactive

## CC(N[C@H]1C[C@H]1c1ccccc1)c1ccc2c(c1)OCCO2 (stereo not given in full)
[1]
  Potency: inactive
[2]
  Potency: inactive
[3]
  Potency: inactive
[4]
  Potency: inactive
[5]
  Potency: inactive
[6]
  Potency: inactive

## O=C(Oc1ccc([N+](=O)[O-])cc1)N1CCN(Cc2cccc(Oc3ccccc3)c2)CC1
[1]
  Potency: inactive
[2]
  Potency: 18.7 µM (active)
[3]
  Potency: 14.8 µM (active)
[4]
  Potency: 3.32 µM (active)
[5]
  Potency: inactive
[6]
  Potency: inactive

## O=c1[nH]c2ccc(Cl)cc2c(N[C@@H]2CN3CCC2CC3)c1-c1nc2ccccc2[nH]1
[1]
  Potency: 0.109 µM (active)
[2]
  Potency: 5.9 µM (active)
[3]
  Potency: 0.235 µM (active)
[4]
  Potency: 16.6 µM (active)
[5]
  Potency: inactive
[6]
  Potency: 14.8 µM (active)
[7]
  Potency: 1.31 µM (active)
[8]
  Potency: 0.261 µM (active)
[9]
  Potency: 0.293 µM (active)
[10]
  Potency: 13.1 µM (active)
[17]
  Potency: 9.27 µM (active)
[11]
  Potency: 0.522 µM (active)
[12]
  Potency: 5.85 µM (active)
[13]
  Potency: 0.465 µM (active)
[15]
  Potency: 18.5 µM (active)
[18]
  Potency: 1.31 µM (active)
[19]
  Potency: 3.69 µM (active)
[20]
  Potency: 2.33 µM (active)
[16]
  Potency: 26.1 µM (active)

## CC(Cc1ccc(O)cc1)NCC(O)c1cc(O)cc(O)c1 (stereo not given)
[1]
  Potency: inactive
[2]
  Potency: inactive
[3]
  Potency: inactive
[4]
  Potency: inactive
[5]
  Potency: inactive
[6]
  Potency: inactive

## COc1cccc2c1[C@]13CCN(CC4CC4)[C@H](C2)[C@]1(OC)CCC(=O)C3
[1]
  Potency: inactive
[2]
  Potency: inactive
[3]
  Potency: inactive
[4]
  Potency: inactive
[5]
  Potency: inactive
[6]
  Potency: inactive

## O=[N+]([O-])c1cc([N+](=O)[O-])c2ccccc2c1
[1]
  Potency: inactive
[2]
  Potency: inactive
[3]
  Potency: inactive
[4]
  Potency: inactive
[5]
  Potency: inactive
[6]
  Potency: inactive

## CC(=O)N(C)c1cccc(-c2ccnc3c(C(=O)c4cccs4)cnn23)c1
[1]
  Potency: inactive
[2]
  Potency: inactive
[3]
  Potency: inactive
[4]
  Potency: inactive
[5]
  Potency: inactive
[6]
  Potency: inactive

## CC(C)(C)NC[C@H](O)c1ccc(O)cc1Cl
[1]
  Potency: inactive
[2]
  Potency: inactive
[3]
  Potency: inactive
[4]
  Potency: inactive
[5]
  Potency: inactive
[6]
  Potency: inactive
